The source of these data is PubChem BioAssay.

Structures are written as SMILES. Calls of active or inactive are those of the source.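 The calls were made as follows, unless noted: active = fluorescence slope higher than the sample average by over 3 SD (cut at about -0.22 in these data, passing the limit was not always enough); inactive = the rest.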

Assay [1] can be described thus: inhibitors of TNFa-induced NFkB p65 translocation, primary screen, imaging, HUVEC, MLSMR starter and 10KST1 sets (AID 438;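 active = inhibition above 20% together with a positive visual image hit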;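 also: compound added about 3h40 before a 20 min TNFalpha stimulation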;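 as to inhibition: signal is the nuclear over cytoplasmic p65 intensity ratio per well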). The settings on record: HUVEC TNFa-induced p65 nuclear translocation; cell count: measured here: nuclei count (cytotoxicity indicator), at 2.08 µM; inhibition: at 2 µM, stronger effect = higher value, 0% TNFa-plus-vehicle, 100% no-TNFa wells.
The nature of assay [2]: reduction of polyQ htt aggregates in cells – imaging, exon1htt(103Q)mCFP cells, high-content imaging, primary screen (AID 483;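 active = visual image review flags a hit and inhibition of aggregation exceeds 20%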;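 also: compound exposure lasted 3 days before fixation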;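 as to nuclei count: percent of the per-plate median nuclei count of sample wells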). The following applies: exon1htt(103Q)mCFP cell line, aggregate imaging, at 2 µM; inhibition of aggregation: stronger effect = higher value; nuclei count: measured here: cell count, toxicity.
A short description of assay [3]: endothelial E-selectin expression blockers – imaging, HUVEC, immunofluorescence, MLSMR starter and 10KST1 sets, primary screen (AID 487;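 active = visually confirmed hit in the image check and inhibition above 20%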;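 as to inhibition: signal is fraction of cell area covered by stained E-selectin grains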;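 as to nuclei count: 100% = median nuclei count of all wells on the same plate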). The settings on record: HUVEC TNFalpha-induced E-selectin immunofluorescence imaging, at 2 µM; inhibition: stronger effect = higher value; nuclei count: measured here: cell number, toxicity.
Assay [4] concerns the target Voltage-gated potassium channel subunit beta-2 (Rattus norvegicus) (UniProt P62483). Briefly: inhibitors of rat Kvbeta2 reductase activity – biochemical, NADPH fluorescence, primary screen (AID 622).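 Also: slope of raw intensity against log time taken from 70 to 1610 s.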 The following applies: recombinant KvBeta, 4-cyanobenzaldehyde reduction, at 10 µM, stronger effect = higher value.
Assay [5] shares this target. Briefly: enhancers of rat Kvbeta2 NADPH turnover – biochemical, NADPH fluorescence, primary screen (AID 623;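 active = NADPH fluorescence slope more negative than the mean of all samples by about 3 SD, 99.7% confidence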;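 also: fluorescence intensity change per second fitted from 20 to 320 s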). The settings on record: Recombinant KvBeta, NADPH fluorescence decrease slope, 10 min; at 10 µM; stronger effect = lower value.
The target in assay [6] is Alpha-2C adrenergic receptor (Homo sapiens) (UniProt P18825). The assay can be described thus: compounds altering alpha2C-coupled GIRK flux – cell-based, HEK293 alpha2C/GIRK1/2, thallium flux, primary screen (AID 624;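 active = fluorescence slope after compound addition differing from the mean of all screened samples at 99.7% confidence, in either direction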;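 also: slope of fluorescence ratio to pre-addition baseline per second over 15 to 24 s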). The settings on record: thallium flux BTC fluorescence, at 10 µM, actives lie on both sides.
A short description of assay [7]: blockers of RIG-like receptor reporter activation – cell-based, Sendai virus stimulus, luciferase, 10K MLSCN set, TLR/RLR signaling modifier project, primary screen (AID 602276;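 active = inhibition at or above 50% at 10 µM; inactive = inhibition below 50%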;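 also: firefly luciferase from ISG56 promoter only with Renilla not read in this screen; 0% = Sendai virus plus DMSO and 100% = medium plus DMSO without virus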). The settings on record: HEK293 RL24 IRF3 luciferase reporter, at 10 µM, stronger effect = higher value. (In a reporter assay the amount or activity of a reporter protein is the signal.)
Assay [8] is described as follows: TLR3 IRF3 reporter activation blockers – cell-based, poly I:C stimulus, luciferase, 10K MLSCN set, primary screen (AID 602277;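 active = inhibition of the reporter signal at or above 50%; inactive = inhibition below 50%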). The settings on record: HEK293-TLR3 RL24 IRF3 luciferase reporter, at 10 µM, stronger effect = higher value.

Chain of Voltage-gated potassium channel subunit beta-2 (Rattus norvegicus) (P62483 whole entry, looked up): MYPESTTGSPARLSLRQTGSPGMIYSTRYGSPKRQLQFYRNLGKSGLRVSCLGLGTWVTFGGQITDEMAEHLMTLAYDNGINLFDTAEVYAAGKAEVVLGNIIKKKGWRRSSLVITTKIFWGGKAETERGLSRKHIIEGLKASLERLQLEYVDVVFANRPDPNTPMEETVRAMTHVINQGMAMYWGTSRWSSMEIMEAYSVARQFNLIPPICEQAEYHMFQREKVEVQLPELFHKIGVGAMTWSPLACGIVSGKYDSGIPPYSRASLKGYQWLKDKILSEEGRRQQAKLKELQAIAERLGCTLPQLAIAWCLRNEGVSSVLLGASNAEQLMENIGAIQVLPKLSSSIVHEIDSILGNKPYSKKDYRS
Chain of Alpha-2C adrenergic receptor (Homo sapiens) (P18825 whole entry, looked up): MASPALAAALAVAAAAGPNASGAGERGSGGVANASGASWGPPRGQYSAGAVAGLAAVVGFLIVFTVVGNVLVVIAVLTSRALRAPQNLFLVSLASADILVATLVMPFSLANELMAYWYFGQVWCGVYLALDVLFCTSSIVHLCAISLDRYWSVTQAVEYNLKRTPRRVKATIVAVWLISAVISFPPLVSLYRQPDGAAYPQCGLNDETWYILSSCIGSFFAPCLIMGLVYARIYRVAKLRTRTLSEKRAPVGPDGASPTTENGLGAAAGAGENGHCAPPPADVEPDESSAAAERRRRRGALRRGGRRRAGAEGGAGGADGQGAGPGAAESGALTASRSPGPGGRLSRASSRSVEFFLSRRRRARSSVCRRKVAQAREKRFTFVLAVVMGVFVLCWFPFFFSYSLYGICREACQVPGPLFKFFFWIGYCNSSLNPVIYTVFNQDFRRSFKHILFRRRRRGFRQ

In the case of `Cc1ccccc1Nc1cc2ccccc2c(=O)[nH]1`, the cell count in assay [1] amounted to 481. Further, the inhibition (commonly the relative decrease from the control value, in per cent) in assay [1] is -12.2% (inactive); in assay [3] it was -35% (inactive); in assay [7] it was -7.13% (inactive); in assay [8] it was 20.8% (inactive). Moreover, the inhibition of aggregation in assay [2] is -19.5% (inactive). Also, the nuclei count was found to be 102% in assay [2] and 98.8% in assay [3]. For the same compound, in assay [4], the fluorescence slope was -0.17 (inactive). Moreover, the NADPH fluorescence slope in assay [5] was 1.6e-05 (inactive). The slope in assay [6] was 0.00385 (inactive).

As to `CC(NC(=O)c1cc2c(=O)n(C)c3ccccc3c2n1C)c1ccc2c(c1)OCCO2` (centres undefined), the cell count in assay [1] turned out to be 798. Also, the inhibition in assay [1] was -4.4% (inactive); in assay [3] it was -41.1% (inactive); in assay [7], 4.73% (inactive); in assay [8] it was 4.98% (inactive). The inhibition of aggregation in assay [2] is 3.3% (inactive). Besides, the nuclei count in assay [2] stood at 139%; in assay [3], 107%. In addition, the fluorescence slope in assay [4] is -0.623 (inactive). In addition, in assay [5], the NADPH fluorescence slope was -2.2e-05 (inactive). Besides, the slope in assay [6] is 0.00677 (inactive).

In the case of `Cc1cc(C)c(NC(=O)CSc2nnc(-c3ccncc3)n2Cc2ccco2)c(C)c1`, in assay [1], the cell count was 412. Also, the inhibition in assay [1] is -5% (inactive); in assay [3], -107% (inactive); in assay [7], 5.1% (inactive); in assay [8], 10.2% (inactive). For the same compound, the inhibition of aggregation in assay [2] was -19.2% (inactive). Moreover, the nuclei count was 111% in assay [2] and 113% in assay [3]. Also, in assay [4], the fluorescence slope is -0.335 (inactive). Moreover, the NADPH fluorescence slope in assay [5] is -3.5e-05 (inactive). For the same compound, in assay [6], the slope was 0.00447 (inactive).

Consider `COCCn1c(SCc2csc(-c3ccccc3)n2)nc2ccccc21`, for which the cell count in assay [1] amounted to 639. Besides, the inhibition is 7.2% (inactive) in assay [1], -24.6% (inactive) in assay [3], 1.52% (inactive) in assay [7] and -1.01% (inactive) in assay [8]. In addition, in assay [2], the inhibition of aggregation was -4% (inactive). Besides, the nuclei count in assay [2] was determined as 97.2%; in assay [3], 96.8%. Also, the fluorescence slope in assay [4] is -0.456 (inactive). In addition, in assay [5], the NADPH fluorescence slope was 7.6e-05 (inactive). Besides, the slope in assay [6] is 0.00574 (inactive).

Consider `COc1ccc(C2C(C(=O)Nc3cccnc3)=C(C)Nc3nc(-c4cccs4)nn32)cc1OC` (centres undefined), for which the cell count in assay [1] worked out at 543. Moreover, the inhibition in assay [1] was 5.1% (inactive); in assay [3], 3.4% (inactive); in assay [7] it was 7.94% (inactive); in assay [8] it was 31.3% (inactive). In assay [2], the inhibition of aggregation is 2.5% (inactive). The nuclei count amounted to 84.7% in assay [2] and 104% in assay [3]. Further, in assay [4], the fluorescence slope is -0.593 (inactive). Further, the NADPH fluorescence slope in assay [5] was -4.3e-05 (inactive). Also, the slope in assay [6] was 0.0064 (inactive).

Turning to `CCOC(=O)c1sc(NC(=O)C2CC=CCC2C(=O)O)nc1C` (centres undefined), the cell count in assay [1] was 406. The inhibition is 2.5% (inactive) in assay [1], 19.8% (inactive) in assay [3], 21.8% (inactive) in assay [7] and 32.8% (inactive) in assay [8]. Further, in assay [2], the inhibition of aggregation was -2.8% (inactive). The nuclei count amounted to 97.8% in assay [2] and 105% in assay [3]. Further, the fluorescence slope in assay [4] is -0.527 (inactive). Further, the NADPH fluorescence slope in assay [5] is 5.4e-05 (inactive). The slope in assay [6] is 0.00721 (inactive).

Consider `Cc1cccnc1-n1c(CCN2C(=O)c3ccccc3C2=O)nc2ccccc2c1=O`, for which the cell count in assay [1] was 359. Moreover, the inhibition was -5.4% (inactive) in assay [1], -12.9% (inactive) in assay [3], 2.74% (inactive) in assay [7] and 2.5% (inactive) in assay [8]. The inhibition of aggregation in assay [2] was 12.7% (inactive). Besides, the nuclei count was determined as 84.4% in assay [2] and 83.7% in assay [3]. Besides, the fluorescence slope in assay [4] is -0.327 (inactive). The NADPH fluorescence slope in assay [5] was -7.6e-06 (inactive). Besides, the slope in assay [6] was 0.00629 (inactive).

On to `Cc1c(NC(=O)C(C)OC(=O)c2cc3c4ccccc4n(C)c3s2)c(=O)n(-c2ccccc2)n1C` (centres undefined), for which the cell count in assay [1] worked out at 405. In addition, the inhibition in assay [1] is -1.3% (inactive); in assay [3] it was -1.3% (inactive); in assay [7], 25.6% (inactive); in assay [8] it was 34.4% (inactive). Further, the inhibition of aggregation in assay [2] was -35.1% (inactive). The nuclei count came out at 67.6% in assay [2] and 107% in assay [3]. Also, the fluorescence slope in assay [4] was -0.481 (inactive). Further, the NADPH fluorescence slope in assay [5] is -3.8e-06 (inactive). Further, the slope in assay [6] is 0.0038 (inactive).

As for `CCN(CC)CCCN1C(=O)C(O)=C(C(C)=O)C1c1cccc(OC)c1` (centres undefined), in assay [1], the cell count was determined as 468. The inhibition in assay [1] was 7.8% (inactive); in assay [3] it was -142% (inactive); in assay [7], 11.2% (inactive); in assay [8] it was 13.5% (inactive). In addition, the inhibition of aggregation in assay [2] is 3.9% (inactive). For the same compound, the results for the nuclei count in assay [2] and in assay [3] were 97.3% and 105%, respectively. For the same compound, the fluorescence slope in assay [4] was -0.367 (inactive). For the same compound, the NADPH fluorescence slope in assay [5] was -4.4e-05 (inactive). The slope in assay [6] was 0.00698 (inactive).

`COc1ccc(CCNC(=O)C2CC(=O)N(c3ccccc3)C2)cc1OC` (centres undefined): the cell count in assay [1] stood at 336. The inhibition in assay [1] was -2.5% (inactive); in assay [3], 22.4% (inactive); in assay [7], 16.9% (inactive); in assay [8], 25.7% (inactive). Moreover, the inhibition of aggregation in assay [2] is -5.4% (inactive). Further, the values for the nuclei count in assay [2] and in assay [3] were 102% and 109%, respectively. The fluorescence slope in assay [4] was -0.452 (inactive). Further, the NADPH fluorescence slope in assay [5] is 8.4e-07 (inactive). Also, the slope in assay [6] is 0.00653 (inactive).

With `O=C(Nc1ccc2c(c1)nc1n2CCN(Cc2ccccc2)C1)c1cccs1`, the cell count in assay [1] was found to be 420. Moreover, the inhibition is -13.3% (inactive) in assay [1], 11.1% (inactive) in assay [3], -17.8% (inactive) in assay [7] and -84.2% (inactive) in assay [8]. Besides, in assay [2], the inhibition of aggregation is 6.4% (inactive). Further, the nuclei count in assay [2] was 89.3%; in assay [3], 73.9%. For the same compound, in assay [4], the fluorescence slope was -0.461 (inactive). In addition, the NADPH fluorescence slope in assay [5] is -0.000271 (inactive). Moreover, the slope in assay [6] is 0.00505 (inactive).

`CCn1c(C(=O)N2CCCC(C(=O)NCCCc3ccccc3)C2)cc2sccc21` (centres undefined): in assay [1], the cell count is 618. For the same compound, the inhibition in assay [1] was -12% (inactive); in assay [3] it was -19.4% (inactive); in assay [7], -0.231% (inactive); in assay [8] it was -1.26% (inactive). Moreover, the inhibition of aggregation in assay [2] is 40.9% (active). The nuclei count is 123% in assay [2] and 104% in assay [3]. The fluorescence slope in assay [4] was -0.583 (inactive). Further, the NADPH fluorescence slope in assay [5] was -1.2e-05 (inactive). The slope in assay [6] is 0.00576 (inactive).

Turning to `Cc1ccc(N2CCN(c3ccc(C)cc3)C(CC(=O)O)C2=O)cc1` (centres undefined), the cell count in assay [1] worked out at 549. The inhibition in assay [1] is -4.7% (inactive); in assay [3], 12.6% (inactive); in assay [7] it was 5.38% (inactive); in assay [8], 4.47% (inactive). Also, the inhibition of aggregation in assay [2] is 3.3% (inactive). Besides, the nuclei count was 92.3% in assay [2] and 108% in assay [3]. Further, in assay [4], the fluorescence slope is -0.499 (inactive). For the same compound, the NADPH fluorescence slope in assay [5] was 1.5e-05 (inactive). Moreover, in assay [6], the slope was 0.00583 (inactive).

Turning to `COc1ccc(-n2ncc3c(N4CCN(c5cccc(C)c5C)CC4)ncnc32)cc1`, the cell count in assay [1] amounted to 589. For the same compound, the inhibition in assay [1] is -4.7% (inactive); in assay [3], -22% (inactive); in assay [7], 5.95% (inactive); in assay [8], 27.1% (inactive). Also, the inhibition of aggregation in assay [2] is -12.6% (inactive). In addition, the nuclei count in assay [2] came to 111%; in assay [3] it was 105%. Also, the fluorescence slope in assay [4] is -0.566 (inactive). In addition, in assay [5], the NADPH fluorescence slope is -3.6e-05 (inactive). In assay [6], the slope is 0.0072 (inactive).
